DT40 TDP1 CPT: growth inhibition of DT40 Tdp1-/-;hTDP1 cells with camptothecin (screen for TDP1 inhibitors); 420,000 tested, 12% active; chicken DT40 Tdp1-/-;hTDP1 cells + 20 nM CPT, ATP luminescence, 48 h; Potency, µM (titrated, usually from 46.2 µM), for inactives: top-dose activity change, negative = growth inhibition, most hits filed as inhibitors; further: potency means the concentration at half of the fitted maximal effect; nearly all actives have a fitted effect of over 55% in size
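Chicken DT40 Tdp1-/- cells stably complemented with human TDP1 were seeded at 400 cells/well in medium containing 20 nM camptothecin, exposed to pin-transferred compounds, and grown at 37 °C for at least 48 hr. Viability was read as ATP luminescence.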
12-LOX inh: blocks human arachidonate 12S-lipoxygenase; purified 12hLO, xylenol orange hydroperoxide absorbance; Potency, µM (highest dose often 108 µM), for the others: at the top dose activity change, negative = inhibition, most hits filed as inhibitors; 580,000 tested, 1.1% active; AID 1671190; further: potency means the concentration at half of the fitted maximal effect
Target sequence (P18054 whole entry, looked up): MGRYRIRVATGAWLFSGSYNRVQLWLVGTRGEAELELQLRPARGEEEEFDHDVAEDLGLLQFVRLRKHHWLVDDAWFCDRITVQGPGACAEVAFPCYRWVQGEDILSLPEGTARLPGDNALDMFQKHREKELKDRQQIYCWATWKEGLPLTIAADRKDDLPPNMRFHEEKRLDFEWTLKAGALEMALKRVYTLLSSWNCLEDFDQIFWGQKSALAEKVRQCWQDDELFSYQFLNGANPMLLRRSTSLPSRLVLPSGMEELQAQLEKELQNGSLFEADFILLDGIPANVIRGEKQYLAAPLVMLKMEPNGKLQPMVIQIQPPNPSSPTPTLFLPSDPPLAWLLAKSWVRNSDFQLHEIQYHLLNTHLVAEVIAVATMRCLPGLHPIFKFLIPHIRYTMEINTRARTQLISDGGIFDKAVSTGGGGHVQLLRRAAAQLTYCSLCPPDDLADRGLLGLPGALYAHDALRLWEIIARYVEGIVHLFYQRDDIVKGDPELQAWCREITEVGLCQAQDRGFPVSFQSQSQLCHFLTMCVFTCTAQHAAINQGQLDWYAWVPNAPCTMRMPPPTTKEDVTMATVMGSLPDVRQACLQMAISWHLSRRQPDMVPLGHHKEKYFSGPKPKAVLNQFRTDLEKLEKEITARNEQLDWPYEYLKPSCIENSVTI
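Purified human 12hLO (150 nM final) in 25 mM Hepes, 0.01% Triton X-100, pH 7.0 was preincubated 15 min at room temperature with compound. Then 40 uM arachidonic acid was added, 30 min. Hydroperoxide was read by Fe-XO absorbance ratio 573/405 nm.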
IL1B secr inh: inflammasome signaling inhibition, IL-1 beta readout. THP-1 LPS/ATP IL-1B secretion, AlphaLISA, 16 h; stronger effect = lower value. activity change, % at 57.5 µM. 360,000 tested, 4.7% active; in the data active means activity change below about -50%; inconclusive means mostly about -30% to -49%
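Secreted IL-1B measured by AlphaLISA bead assay after 16 h compound exposure of THP-1 cells; compounds (final up to 57.5 uM) added 1 h before LPS (250 ng/mL) and ATP (1.25 mM) stimulation; lower signal means less secretion.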
HT1080-NT tox: kills 2HG-producing HT-1080-NT fibrosarcoma cells. HT-1080-NT fibrosarcoma viability, CellTiter-Glo ATP luminescence, 48 h. 360,000 tested, 1.6% active. Potency, µM (doses to about 46.1 µM), for inactives: at the top dose activity, negative = less viability, usual class: cytotoxic;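 further: NT is the 2HG producing partner of a matched IDH1 knockdown line; potency means the concentration at half of the fitted maximal effect; 0% = DMSO-treated cells and -100% = media-only wells without cells; nearly all actives have a fitted effect of over 55% in size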
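Read-out is CellTiter-Glo luminescence after 10 minutes at room temperature, following 48 hours' compound treatment of HT-1080-NT cells (750 cells/well, RPMI, 5% FBS, 37 degrees C).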
DT40 TDP1 no CPT: qHTS for Inhibitors of human tyrosyl-DNA phosphodiesterase 1 (TDP1): qHTS in cells in absence of CPT | DT40 Tdp1-/- hTDP1 cells, no CPT, ATP luminescence, 48 h | Potency, µM (doses to about 46.2 µM), without a hit: top-dose activity change, negative = growth inhibition, usual class: inhibitors | 420,000 tested, 15% active; further: potency means the concentration at half of the fitted maximal effect; nearly all actives have a fitted effect of over 55% in size
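A cellular qHTS used chicken DT40 cells lacking endogenous Tdp1 but carrying stably transfected human TDP1. Compounds were applied without camptothecin, and cell growth kinetics were judged by ATP-dependent luminescence after ≥48 hr.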
HT1080 IDH1KD tx: HT-1080 IDH1 knockdown cell toxicity (counter line); HT-1080 IDH1 knockdown viability, ATP luminescence, 48 h; Potency, µM (doses to about 46.1 µM), for inactives: top-dose activity, negative = toxicity, hits mostly cytotoxic; 360,000 tested, 2% active; AID 686971;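 further: potency means the concentration at half of the fitted maximal effect; 0% = DMSO wells and -100% = cell-free medium wells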
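IDH1KD HT-1080 cells, 750/well, RPMI + 5% FBS; compound pinned after 2 h settling; 48 h, 37 °C; CellTiter-Glo luminescence; % activity normalised to DMSO and no-cell wells; curves fitted, classed by r2 and efficacy.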
Numbers without * were called inactive; ? = inconclusive; nt = no result given; [ ] = remark or other dose. This excerpt belongs to a sample that is enriched for hits. Unless noted, the call rests on the fitted dose curve; in most records, active means well fitted curve in the direction sought with a large enough effect; inconclusive means small, poorly fitted or top-dose-only effect, or another doubt; inactive means no such curve, though single readings can be large; an effect the other way counts as inactive or inconclusive. Unless noted, on the % scale 0 is the no-effect control and ±100 the full control effect.

SMILES	DT40 TDP1 CPT	12-LOX inh	IL1B secr inh	HT1080-NT tox	DT40 TDP1 no CPT	HT1080 IDH1KD tx
N=c1sccn1CC(=O)Nc1cccc(S(=O)(=O)N2CCCCCC2)c1	?	-14.4%	-2.0	-0.3%	20.6µM*	-17.7%
COC(=O)c1ccc(COC(=O)C(NC(=O)Cc2ccccc2)C(C)C)cc1 (stereo not drawn)	-27.3%	1.3%	11.8	5.3%	16.4µM*	6.0%
Cc1cccn2c(=O)c3cc(C(=O)NCCN4CCOCC4)c(=N)n(Cc4ccc(F)cc4)c3nc12	7.31µM*	-16.8%	?	-22.3%	7.31µM*	?
O=C(/C=C/c1ccccc1)Nc1cccnc1	-3.9%	18.2%	-5.9	14.4%	-21.7%	0.1%
O=C(COc1ccc([N+](=O)[O-])cc1)NNC(=O)Nc1ccccc1F	-13.9%	0.2%	11.3	4.11µM*	17.8%	3.66µM*
Cc1cccc(-n2ncc(C(=O)N3CCOCC3)c2C2CCN(C(=O)OC(C)(C)C)CC2)c1	-10.7%	-1.2%	nt	nt	-6.8%	nt
O/N=c1/oc2cc3occ(-c4ccc(F)cc4)c3cc2c2c1CCC2	nt	-24.5%	nt	nt	nt	nt
Cc1cc(C(C)(C)C)oc1C(=O)N(CC(=O)NC1CCCC1)c1ccc(F)cc1	?	-15.4%	-24.5	?	16.4µM*	?
O=S(=O)(c1ccccc1)n1nc(-c2ccccc2)nc1NCc1ccc(Cl)cc1	nt	-16.2%	nt	nt	nt	nt
COc1cc(S(=O)(=O)n2c(C)nc3ccccc32)ccc1F	?	?	32.0	?	?	?
CCCN1CCN(C(=O)C2CCN(c3nnc(C)c4c(C)n(-c5ccc(C)cc5)nc34)CC2)CC1	?	5.5%	?	?	?	?
CN(CC1CCOCC1)C(=O)c1c(F)cccc1Cl	nt	15.5%	nt	nt	nt	nt
COCc1nncn1C1CCN(C(=O)c2ccc(C)s2)CC1	nt	10.7%	nt	nt	nt	nt
O=C(Cc1ccccc1F)Nc1cccc(S(=O)(=O)N2CCCCC2)c1	?	0.4%	18.1	0.2%	20.6µM*	0.1%
COc1cccc(C(O)c2nc(-c3ccc(F)cc3OC)cs2)c1 (stereo not drawn)	-18.4%	-3.2%	-21.6	?	?	19.4%
O=C(c1ccc(F)cc1)N1CCC2(CC1)CC(c1cccnc1)=NO2	nt	24.5%[176 µM]	nt	nt	nt	nt
C=C1CC[C@H](O)CC1=C/C=C1\CCC[C@]2(C)[C@@H]([C@H](C)CC[C@@H](O)C(C)(C)O)CC[C@@H]12	?	nt	nt	nt	23.7µM*	nt
CCOC(=O)[C@@H]1[C@H]2COc3cc(OC)ccc3[C@H]2N2C(=O)N(c3cccc(Cl)c3)C(=O)[C@@]12C	?	nt	-25.8	-25.0%	?	9.6%
Cc1onc(-c2c(F)cccc2Cl)c1C(=O)O/N=C(\N)c1ccc([N+](=O)[O-])o1	-12.5%	?	nt	-18.1%	-22.6%	11.6µM*
COc1ccc(CN(C)C(=O)c2ccccc2Sc2ccccc2C#N)c(OC)c1	23.1µM*	?	?	-6.4%	23.1µM*	-14.7%
O=C1N2CCCC2CN1C1CCN([S+](=O)([O-])c2cccc(C(F)(F)F)c2)CC1 (stereo not drawn)	nt	7.8%	nt	nt	nt	nt
Cc1ccc(S(=O)(=O)n2nc(-c3ccc(Cl)cc3)nc2NCc2ccco2)cc1	?	12.6µM*	?	-7.7%	?	-10.8%
Cc1nc2c(cnn2C(C)C)cc1C(=O)N(C)Cc1ccc(Cl)c(Cl)c1	nt	-0.1%	nt	nt	nt	nt
COc1ccc(S(=O)(=O)Nc2ccc3c(c2)N(C(C)=O)CCC3)cc1OC	?	?	-4.1	-1.1%	?	1.9%
O=C(Nc1ccc(S(=O)(=O)N2CCCCC2c2cccnc2)cc1)c1c(F)cccc1F (stereo not drawn)	?	-12.6%	-10.1	13.1%	?	2.3%

Screens as filed in PubChem BioAssay.
